# Measured values reported in PubChem BioAssay (NCATS).
# Results filed as inconclusive are left out. A call without a number means that no potency is given here. Active and inactive are the calls of the source. Unless noted, the call rests on the fitted dose curve; in most records, active means well fitted curve in the direction sought with a large enough effect; inconclusive means small, poorly fitted or top-dose-only effect, or another doubt; inactive means no such curve, though single readings can be large; an effect the other way counts as inactive or inconclusive. Residues, ends and D or L forms follow the SMILES beside them.
# Tests used:
# [1] = molecular target: Glucocorticoid receptor (Homo sapiens) (UniProt P04150); test: GR-GFP Redistribution (AID 450;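 active means compounds whose dose series gives a full or clear partial fitted curve of increased nuclear translocation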; further: potency means the concentration at half of the fitted maximal effect); conditions: U2OS GR-GFP nuclear translocation, laser cytometry, 2 h
# Glucocorticoid receptor (Homo sapiens), sequence (P04150 whole entry, looked up, the tested form may be a part): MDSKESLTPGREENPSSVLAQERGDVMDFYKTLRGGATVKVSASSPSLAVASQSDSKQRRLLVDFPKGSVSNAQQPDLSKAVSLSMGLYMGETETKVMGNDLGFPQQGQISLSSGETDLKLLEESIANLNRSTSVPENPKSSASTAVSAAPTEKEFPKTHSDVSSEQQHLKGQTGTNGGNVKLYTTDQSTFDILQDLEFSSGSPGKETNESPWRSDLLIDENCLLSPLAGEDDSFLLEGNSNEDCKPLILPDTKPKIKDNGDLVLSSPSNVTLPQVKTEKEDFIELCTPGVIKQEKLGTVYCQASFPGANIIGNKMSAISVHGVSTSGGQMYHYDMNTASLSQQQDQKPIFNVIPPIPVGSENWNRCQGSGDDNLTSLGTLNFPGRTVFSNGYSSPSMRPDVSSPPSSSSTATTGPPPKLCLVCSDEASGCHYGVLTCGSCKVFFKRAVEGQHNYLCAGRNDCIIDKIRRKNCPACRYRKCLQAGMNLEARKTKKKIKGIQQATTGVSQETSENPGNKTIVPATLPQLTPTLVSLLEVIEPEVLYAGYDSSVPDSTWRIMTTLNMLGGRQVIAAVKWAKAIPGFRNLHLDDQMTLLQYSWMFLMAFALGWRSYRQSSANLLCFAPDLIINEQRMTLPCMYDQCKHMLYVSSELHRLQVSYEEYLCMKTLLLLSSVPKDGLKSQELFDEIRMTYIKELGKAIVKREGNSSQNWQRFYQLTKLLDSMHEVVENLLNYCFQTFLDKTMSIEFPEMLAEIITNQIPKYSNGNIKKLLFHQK
# [2] = molecular target: Glucocorticoid receptor (Homo sapiens) (UniProt P04150); test: GR-EFC Redistribution (AID 451; calls by dose curve; further: potency means the concentration at half of the fitted maximal effect); conditions: CHO-K1 GR-EFC translocation, beta-gal luminescence, 2 h
# How it was run: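 CHO-K1 cells expressing nuclear EA and GR-ED fragments of b-gal; compounds titrated up to 46 uM final, 2 h at 37 C. GR nuclear translocation read as complemented b-gal luminescence after 1 h RT detection.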
# [3] = molecular target: Mitogen-activated protein kinase 10 (Mus musculus) (UniProt Q61831); test: JNK3 AlphaScreen Assay (AID 530; active means well fitted curve in either direction with a large enough effect, not every such curve was filed as active;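 further: kinase came from lysate of stimulated human HepG2 cells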; further: potency means the concentration at half of the fitted maximal effect;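 on activity change, negative = inhibition: signal reports phosphorylation of biotinylated GST-cJun 1-79 at Ser73 with 10 µM ATP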)
# How it was run: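 Pre-activated (IL-1β/TNFα) JNK3 in HepG2 lysates phosphorylates biotin-GST-cJun(1-79), 10 uM ATP; anti-phospho-cJun(Ser73) AlphaScreen read at room temperature, pH 7.6 Tris buffer. Compounds pre-incubated 15 min as titrations.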
# [4] = molecular target: Cytochrome P450 2C19 (Homo sapiens) (UniProt P33261); test: qHTS Assay for Inhibitors and Substrates of Cytochrome P450 2C19 (AID 899); further: nearly all actives have a fitted effect of over 60% in size
# Cytochrome P450 2C19 (Homo sapiens), sequence (P33261 whole entry, looked up): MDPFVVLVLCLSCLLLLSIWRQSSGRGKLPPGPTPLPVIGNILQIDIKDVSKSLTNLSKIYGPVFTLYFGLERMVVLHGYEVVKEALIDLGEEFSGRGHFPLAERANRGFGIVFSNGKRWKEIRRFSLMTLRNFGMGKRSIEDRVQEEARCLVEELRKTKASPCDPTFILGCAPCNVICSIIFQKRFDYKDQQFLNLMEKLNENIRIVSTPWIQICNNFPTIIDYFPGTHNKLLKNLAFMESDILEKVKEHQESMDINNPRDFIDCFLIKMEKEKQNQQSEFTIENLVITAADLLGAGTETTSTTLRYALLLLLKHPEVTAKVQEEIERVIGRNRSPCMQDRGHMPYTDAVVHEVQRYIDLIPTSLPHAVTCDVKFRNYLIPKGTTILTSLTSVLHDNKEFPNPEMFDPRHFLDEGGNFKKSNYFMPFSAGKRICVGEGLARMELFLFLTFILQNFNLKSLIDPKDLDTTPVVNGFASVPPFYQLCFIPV
# How it was run: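 Luminescent read-out of luciferin formed from Luciferin-H EGE (10uM, equal to KM). Enzyme 5nM in 50mM KPO4; compound added, 10 min at 37C, then NADPH regenerating system for 60 min at 37C. Full inhibition defined by 57uM ketoconazole.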
# [5] = qHTS Assay for Lipid Storage Modulators (AID 1519; calls by dose curve); conditions: Drosophila S3 cells, BODIPY lipid droplet/cell ratio, laser cytometry, cells loaded with oleic acid; for activity change, negative = inhibition: at 57.5 µM (top of the series)
# How it was run: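 Cells seeded at 5,000 per well were treated with compounds over a concentration series and loaded with oleic acid (400 uM, as added). Lipid droplet fluorescence (488 nm excitation, 500-530 nm channel) was read by laser-scanning cytometry and normalized to 20 uM Triacsin C.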
# [6] = molecular target: Ubiquitin carboxyl-terminal hydrolase 1 (Homo sapiens) (UniProt O94782); test: Inhibitors of USP1/UAF1: Pilot qHTS (AID 504865); further: nearly all actives have a fitted effect of over 35% in size; further: potency means the concentration at half of the fitted maximal effect;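 on activity change, negative = inhibition: rhodamine fluorescence freed from ubiquitin-rhodamine substrate followed over time; top concentration of the series differs between compounds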
# Ubiquitin carboxyl-terminal hydrolase 1 (Homo sapiens), sequence (O94782 whole entry, looked up): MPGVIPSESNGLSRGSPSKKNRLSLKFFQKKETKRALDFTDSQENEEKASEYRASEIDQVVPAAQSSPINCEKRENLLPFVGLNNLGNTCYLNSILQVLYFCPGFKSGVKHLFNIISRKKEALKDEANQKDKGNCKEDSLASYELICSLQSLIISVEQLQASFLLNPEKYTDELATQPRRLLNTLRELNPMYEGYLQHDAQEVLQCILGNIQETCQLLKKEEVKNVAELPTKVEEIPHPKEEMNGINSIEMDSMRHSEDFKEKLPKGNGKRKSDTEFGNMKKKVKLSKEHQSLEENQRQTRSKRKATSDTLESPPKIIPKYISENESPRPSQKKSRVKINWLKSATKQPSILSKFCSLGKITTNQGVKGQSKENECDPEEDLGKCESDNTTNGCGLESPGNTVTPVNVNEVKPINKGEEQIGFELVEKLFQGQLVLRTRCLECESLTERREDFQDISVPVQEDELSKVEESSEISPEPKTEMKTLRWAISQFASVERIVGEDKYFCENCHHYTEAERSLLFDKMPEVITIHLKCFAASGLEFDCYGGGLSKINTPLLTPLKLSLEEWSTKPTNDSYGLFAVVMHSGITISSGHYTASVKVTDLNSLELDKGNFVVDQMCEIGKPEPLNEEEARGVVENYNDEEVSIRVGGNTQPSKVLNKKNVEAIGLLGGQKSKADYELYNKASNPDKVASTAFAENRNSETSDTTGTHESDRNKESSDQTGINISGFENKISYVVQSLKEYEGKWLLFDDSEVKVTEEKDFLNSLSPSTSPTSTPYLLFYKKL
# How it was run: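 In 50mM HEPES pH 7.8 containing 0.5mM EDTA, 1mM TCEP, 0.1 mg/ml BSA and 0.01% Tween-20, 1nM USP1/UAF1 is exposed to compound for 15 min, then Ub-Rho (150nM final) is added and fluorescence is read over time.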
# [7] = molecular target: DNA dC->dU-editing enzyme APOBEC-3G (Homo sapiens) (UniProt Q9HC16); test: qHTS for inhibitors of Vif-A3G interactions: Validation (AID 588379)
# DNA dC->dU-editing enzyme APOBEC-3G (Homo sapiens), sequence (Q9HC16 whole entry, looked up): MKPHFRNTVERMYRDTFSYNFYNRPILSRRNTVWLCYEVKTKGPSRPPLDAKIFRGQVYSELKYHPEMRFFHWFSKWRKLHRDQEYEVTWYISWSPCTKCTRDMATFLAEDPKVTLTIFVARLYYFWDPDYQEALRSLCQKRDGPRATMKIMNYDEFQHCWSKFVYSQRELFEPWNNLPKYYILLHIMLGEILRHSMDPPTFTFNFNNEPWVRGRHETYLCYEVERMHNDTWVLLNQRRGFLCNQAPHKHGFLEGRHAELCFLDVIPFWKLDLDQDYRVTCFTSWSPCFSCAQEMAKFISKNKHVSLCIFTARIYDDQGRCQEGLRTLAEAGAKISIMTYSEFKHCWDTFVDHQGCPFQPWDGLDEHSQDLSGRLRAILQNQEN
# How it was run: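 HeLa cells stably expressing Vif and A3G-eYFP, 700 cells/well, incubated overnight at 37 deg C, then exposed to compound overnight at 37 deg C. Inhibition of Vif-mediated degradation read as increased yellow fluorescence (Ex 488/Em 500-530) by laser-scanning cytometry.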
# [8] = system: Zika virus NS2B-NS3 protease; test: Primary screen GU AMC qHTS for Zika virus inhibitors (AID 1347154); further: nearly all actives have a fitted effect of over 70% in size
# How it was run: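 Unlinked Zika NS2B hydrophilic domain–NS3 protease complex at 25 nM in 10 mM Tris-HCl pH 8.0, 0.01% Tween 20, with an AMC peptide substrate. Fluorescence change (340/450 nm) over 15 min at room temperature, normalized to controls, fitted to 4-parameter Hill.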
# [9] = Primary qHTS for small molecule stabilizers of the endoplasmic reticulum resident proteome: Secreted ER Calcium Modulated Protein (SERCaMP) assay (AID 1508630)
# How it was run: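 GLuc-SERCaMP-expressing SH-SY5Y cells, pretreated 16 h with compound, are challenged with thapsigargin to empty ER calcium stores; after 4 h, coelenterazine is added directly to the medium and luminescence is imaged.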
# [10] = molecular target: Cytochrome P450 1A2 (Homo sapiens) (UniProt P05177); test: p450-cyp1a2 (AID 410; calls by dose curve; further: potency means the concentration at half of the fitted maximal effect)
# Cytochrome P450 1A2 (Homo sapiens), sequence (P05177 whole entry, looked up): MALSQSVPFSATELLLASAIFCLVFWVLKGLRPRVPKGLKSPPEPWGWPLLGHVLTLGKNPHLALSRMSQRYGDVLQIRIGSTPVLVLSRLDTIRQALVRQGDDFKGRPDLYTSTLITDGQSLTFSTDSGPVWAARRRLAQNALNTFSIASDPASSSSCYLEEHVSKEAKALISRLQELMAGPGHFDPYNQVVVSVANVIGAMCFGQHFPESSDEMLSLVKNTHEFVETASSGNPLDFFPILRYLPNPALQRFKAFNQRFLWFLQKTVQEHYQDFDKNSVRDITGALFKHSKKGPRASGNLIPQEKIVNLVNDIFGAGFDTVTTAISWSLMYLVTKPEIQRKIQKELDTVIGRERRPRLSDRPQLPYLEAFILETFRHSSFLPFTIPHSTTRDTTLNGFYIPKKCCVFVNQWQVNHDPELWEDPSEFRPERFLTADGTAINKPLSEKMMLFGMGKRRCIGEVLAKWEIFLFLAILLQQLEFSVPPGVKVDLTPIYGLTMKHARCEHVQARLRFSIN
# How it was run: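 20nM CYP1A2 with 100uM Luciferin-ME (at Km) in 100mM KPO4; compound preincubated 10 min, NADPH regeneration added, 60 min at room temperature. Luciferin quantified by luminescence after detection reagent; normalized to 57 uM furafylline.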
# [11] = molecular target: 3',5'-cyclic-AMP phosphodiesterase 4B (Homo sapiens) (UniProt Q07343); test: qHTS Assay for Inhibitors of PDE-IV (AID 607; active means well fitted activation curve with a large enough effect in the main read-out, with a control signal flat, not every such curve was filed as active)
# 3',5'-cyclic-AMP phosphodiesterase 4B (Homo sapiens), sequence (Q07343 whole entry, looked up): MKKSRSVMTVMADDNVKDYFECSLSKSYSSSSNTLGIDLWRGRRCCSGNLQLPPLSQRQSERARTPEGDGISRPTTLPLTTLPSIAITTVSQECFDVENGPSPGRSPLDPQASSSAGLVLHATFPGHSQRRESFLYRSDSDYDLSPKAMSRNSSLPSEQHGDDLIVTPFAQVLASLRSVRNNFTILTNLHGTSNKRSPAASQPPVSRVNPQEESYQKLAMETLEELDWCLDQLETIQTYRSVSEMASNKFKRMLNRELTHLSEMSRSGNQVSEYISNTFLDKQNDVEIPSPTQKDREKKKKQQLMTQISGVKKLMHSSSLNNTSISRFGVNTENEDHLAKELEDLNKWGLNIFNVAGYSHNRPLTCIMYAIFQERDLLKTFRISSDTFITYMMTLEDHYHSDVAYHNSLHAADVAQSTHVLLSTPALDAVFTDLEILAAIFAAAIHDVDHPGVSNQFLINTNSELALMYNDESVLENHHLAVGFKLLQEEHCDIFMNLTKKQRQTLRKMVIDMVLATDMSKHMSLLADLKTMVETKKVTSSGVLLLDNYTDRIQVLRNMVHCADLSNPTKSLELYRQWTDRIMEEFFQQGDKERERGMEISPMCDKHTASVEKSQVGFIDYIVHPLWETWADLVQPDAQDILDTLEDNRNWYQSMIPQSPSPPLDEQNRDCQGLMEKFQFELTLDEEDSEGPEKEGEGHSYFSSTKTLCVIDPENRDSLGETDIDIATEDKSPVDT
# How it was run: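 HEK293 ACTOne cells with CNG channel (1000/well), endogenous PDE4; membrane potential dye, compounds up to 22.9 uM final. Fluorescence Ex 535/Em 590; RO 20-1724 (100 uM final) as reference.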
# [12] = molecular target: Cytochrome P450 3A4 (Homo sapiens) (UniProt P08684); test: qHTS Assay for Inhibitors and Substrates of Cytochrome P450 3A4 (AID 884); further: nearly all actives have a fitted effect of over 50% in size
# Cytochrome P450 3A4 (Homo sapiens), sequence (P08684 whole entry, looked up): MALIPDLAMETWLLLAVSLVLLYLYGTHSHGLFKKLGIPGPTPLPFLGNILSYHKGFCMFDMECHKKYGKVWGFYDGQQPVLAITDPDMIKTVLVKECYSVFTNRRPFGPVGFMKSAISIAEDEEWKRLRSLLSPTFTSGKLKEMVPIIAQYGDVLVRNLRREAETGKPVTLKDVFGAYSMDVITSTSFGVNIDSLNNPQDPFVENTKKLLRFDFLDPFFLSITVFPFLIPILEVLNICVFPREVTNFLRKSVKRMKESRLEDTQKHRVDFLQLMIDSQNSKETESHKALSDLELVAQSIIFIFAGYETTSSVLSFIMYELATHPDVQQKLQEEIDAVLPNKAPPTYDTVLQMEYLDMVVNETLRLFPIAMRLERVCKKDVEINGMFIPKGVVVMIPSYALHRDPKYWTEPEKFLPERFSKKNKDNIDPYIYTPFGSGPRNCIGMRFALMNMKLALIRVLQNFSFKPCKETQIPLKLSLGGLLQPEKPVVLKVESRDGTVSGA
# How it was run: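 20 nM human CYP3A4 with 25 uM Luciferin-PPXE (at KM) in 200 mM KPO4, preincubated 10 min with compound; NADPH regeneration started a 60 min RT reaction. Luciferin detected by luminescence, normalized to 57 uM ketoconazole as full inhibition.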
# [13] = molecular target: Cytochrome P450 3A4 (Homo sapiens) (UniProt P08684); test: qHTS Assay for Activators of Cytochrome P450 3A4 (AID 885); further: nearly all actives have a fitted effect of over 65% in size; further: potency means the concentration at half of the fitted maximal effect
# How it was run: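 Human CYP3A4 (20 nM) with Luciferin-PPXE at 25 uM (its KM) in 200 mM KPO4; 10 min compound preincubation, then NADPH regeneration and 60 min reaction at RT. Luciferin read by luminescence; normalized to 57 uM ketoconazole full inhibition.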
# [14] = AP1 Signaling Pathway (AID 357; active means well fitted curve in either direction with a large enough effect, not every such curve was filed as active;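 further: ME-180 reporter cells stimulated with EGF at its EC50 level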); conditions: ME-180 AP-1-bla reporter, EGF-induced, beta-lactamase ratio, 5 h; at 38 µM (top of the series)
# How it was run: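 A ratiometric CCF4 readout (405 nm excitation; 460 and 530 nm emission) quantified AP-1-driven beta-lactamase in ME-180 cells after 5 h with compound and EC50 EGF; AC50 values were derived for activators and inhibitors.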
# [15] = NFAT Signaling Pathway (AID 444; active means well fitted curve in either direction with a large enough effect, not every such curve was filed as active;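 further: carbachol stimulus at about its EC50 of 1 µM final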); conditions: Jurkat NFAT-bla M1, carbachol, beta-lactamase ratio, 5 h; at 38 µM (top of the series)
# How it was run: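 Jurkat cells with NFAT-driven β-lactamase reporter and co-expressed M1 receptor, stimulated with carbachol (final 1 uM, ~EC50), compound titration, 5 h at 37 °C. CCF4 loaded 1 h at RT; 460/530 nm ratio gave %activity and AC50.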
# [16] = Stat Signaling Pathway (AID 446; active means well fitted curve in either direction with a large enough effect, not every such curve was filed as active;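 further: ME-180 cervical cancer cells given 40 pM IL-6 alongside compound; SIE-controlled beta-lactamase reporter measured as 460/530 nm FRET emission ratio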); conditions: ME-180 SIE beta-lactamase reporter, IL-6 stimulated, 5 h; at 38 µM (top of the series)
# How it was run: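 ME-180 cells carrying a SIE-driven beta-lactamase reporter are stimulated with 40 pM IL-6 for 5 h at 37C in the presence of compound. The 460/530 nm FRET substrate ratio is read after 2.5 h at RT. Data are normalised to 300 pM IL-6 and to 125 nM JAK inhibitor controls.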
# [17] = molecular target: Guanine nucleotide-binding protein G(i) subunit alpha-1 (Homo sapiens) (UniProt P63096); test: qHTS Assay for Inhibitors of RGS12 GoLoco Motif Activity (Green Fluorophore) (AID 879);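 further: negative values mean loss of peptide binding seen as reduced polarization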
# Guanine nucleotide-binding protein G(i) subunit alpha-1 (Homo sapiens), sequence (P63096 whole entry, looked up): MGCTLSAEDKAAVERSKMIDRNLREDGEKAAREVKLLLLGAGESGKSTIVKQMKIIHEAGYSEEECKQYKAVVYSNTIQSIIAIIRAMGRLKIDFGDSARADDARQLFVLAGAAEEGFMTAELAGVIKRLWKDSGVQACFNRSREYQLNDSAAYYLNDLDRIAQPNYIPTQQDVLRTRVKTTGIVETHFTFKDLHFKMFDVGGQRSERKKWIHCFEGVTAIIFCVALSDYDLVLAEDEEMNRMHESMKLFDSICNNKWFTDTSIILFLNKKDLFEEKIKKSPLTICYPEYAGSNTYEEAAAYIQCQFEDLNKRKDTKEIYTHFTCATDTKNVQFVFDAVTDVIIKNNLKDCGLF
# How it was run: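 Fluorescence polarization assay: 50 nM Gαi1 with 10 nM FITC-labeled RGS12 GoLoco peptide in 10 mM Tris pH 7.5, 150 mM NaCl, 0.1 mM GDP, 0.05% NP40, 10 min at room temperature with compound.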
# [18] = molecular target: Pyruvate kinase PKM (Homo sapiens) (UniProt P14618); test: qHTS Assay for Activators of Human Muscle Pyruvate Kinase (AID 954; active means well fitted curve in the direction sought with a large enough effect, not every such curve was filed as active)
# How it was run: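 Purified human PKM2 (0.1 nM) with 0.5 mM PEP (Km) and 0.1 mM ADP in 50 mM imidazole pH 7.2, KCl, MgCl2, 1 h at room temperature; ATP formed read by coupled luciferase luminescence. Normalized to no-enzyme/110 uM thiadiazolimine inhibition; 0.3 nM enzyme column for activation.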
# [19] = molecular target: alpha-glucosidase (Oryza sativa, rice) (UniProt Q653V4); test: Counterscreen for Glucocerebrosidase Inhibitors: qHTS Assay for Rice alpha-Glucosidase at pH 5.0 (AID 997)
# How it was run: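 Rice alpha-glucosidase (4 nM final) with 400 uM 4-methylumbelliferyl-alpha-D-glucopyranoside in citrate buffer pH 5.0, 20 min at room temperature, stopped at pH 10; fluorescence 365/440 nm, compounds 0.7 nM–77 uM, AC50 from Hill fits.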
# [20] = measured here: cell count channel max response
# [21] = measured here: lipid channel max response
compound,measurement,setting,value
O=C(O)[C@H]1CN[C@H](C(=O)O)C1,Potency,[1],> 46 µM (inactive)
same,Potency,[2],> 46 µM (inactive)
same,Potency,[3],inactive
same,Potency,[4],inactive
same,"activity change, negative = inhibition",[5],1.7% (inactive)
same,max response,[5]; [20],-9.77%
same,max response,[5]; [21],-9.55%
same,Potency,[6],inactive
same,Potency,[7],inactive
same,Potency,[8],inactive
same,Potency,[9],inactive
N[C@@H](CSS(=O)(=O)O)C(=O)O,Potency,[10],39.8 µM (active)
same,Potency,[2],> 46 µM (inactive)
same,Potency,[11],inactive
same,"activity change, negative = inhibition",[5],3.51% (inactive)
same,max response,[5]; [20],2.48%
same,max response,[5]; [21],7.41%
same,Potency,[6],39.8 µM (active)
same,Potency,[7],inactive
same,Potency,[8],inactive
same,Potency,[9],inactive
CC(=O)NCC(=O)N[C@H](CCC(=O)O)C(=O)O (HELM PEPTIDE1{[ac].G.[dE]}$$$$V2.0),Potency,[1],> 46 µM (inactive)
same,Potency,[2],> 46 µM (inactive)
same,Potency,[3],inactive
same,Potency,[11],inactive
same,"activity change, negative = inhibition",[5],3.36% (inactive)
same,max response,[5]; [20],6.18%
same,max response,[5]; [21],9.84%
same,Potency,[6],inactive
same,Potency,[7],inactive
same,Potency,[8],inactive
same,Potency,[9],inactive
N[C@H](C(=O)O)C1[C@H](C(=O)O)[C@H]1C(=O)O (some centres not stated),Potency,[1],> 46 µM (inactive)
same,Potency,[2],> 46 µM (inactive)
same,Potency,[3],inactive
same,Potency,[11],inactive
same,"activity change, negative = inhibition",[5],1.13% (inactive)
same,max response,[5]; [20],-12.3%
same,max response,[5]; [21],-12.9%
same,Potency,[6],inactive
same,Potency,[7],inactive
same,Potency,[8],inactive
same,Potency,[9],inactive
O[C@@H](c1ccccc1)C1CCN(CCc2ccccc2)CC1,Potency,[1],> 46 µM (inactive)
same,Potency,[2],> 46 µM (inactive)
same,Potency,[3],inactive
same,Potency,[12],inactive
same,Potency,[13],15.8 µM (active)
same,"activity change, negative = inhibition",[5],3% (inactive)
same,max response,[5]; [20],5.72%
same,max response,[5]; [21],10.3%
same,Potency,[7],inactive
same,Potency,[8],inactive
same,Potency,[9],inactive
Cc1nccn1CC1CCC2C(C1=O)c1ccccc1N2C (configuration not stated),Potency,[8],inactive
same,Potency,[9],inactive
CC[C@H](C)N(C)C(=O)c1cc2ccccc2c(-c2ccccc2Cl)n1,"activity change, negative = inhibition",[14],-18% (inactive)
same,"activity change, negative = inhibition",[15],-2.88% (inactive)
same,"activity, negative = inhibition",[16],8.11% (inactive)
same,Potency,[3],inactive
same,outcome,[17],inactive
same,Potency,[13],inactive
same,Potency,[4],inactive
same,outcome,[18],inactive
same,outcome,[19],inactive
same,Potency,[7],inactive
same,Potency,[8],inactive
same,Potency,[9],inactive
CC(=O)O[C@H]1C[C@H]2CC[C@@H]3[C@H]4C[C@@H]([N+]5(C)CCCCC5)[C@@H](OC(C)=O)[C@]4(C)CC[C@@H]3[C@@]2(C)C[C@@H]1[N+]1(C)CCCCC1,Potency,[2],> 46 µM (inactive)
same,Potency,[3],inactive
same,Potency,[11],inactive
same,"activity change, negative = inhibition",[5],-5.08% (inactive)
same,max response,[5]; [20],-19.7%
same,max response,[5]; [21],-24.4%
same,Potency,[7],inactive
same,Potency,[8],inactive
same,Potency,[9],inactive
C=CC1=C(C)C2=NC1=CC1=NC(=CC3=NC(=CC4=NC(=C2)C(C)=C4CCC(=O)O)C(CCC(=O)O)=C3C)C(C=C)=C1C.[Zn],Potency,[3],0.794 µM [activator] (active)
same,Potency,[11],inactive
same,Potency,[4],inactive
same,"activity change, negative = inhibition",[5],-3.5% (inactive)
same,max response,[5]; [20],-8.49%
same,max response,[5]; [21],-12%
same,Potency,[6],44.7 µM (active)
same,Potency,[7],inactive
same,Potency,[8],inactive
same,Potency,[9],inactive
